# Shown are actives, neighbours in structure and some others; about 22% of the full set was active somewhere.
# Shiga inhibitor = A qHTS for Small Molecule Inhibitors of Shiga Toxin; Vero cells, Shiga toxin protein synthesis inhibition reporter; inhibition, % at 38.7 µM; actives 9.2% (n = 290,000); AID 2315, 2010; in the data active = inhibition mostly above about 28%, no sharp cut-off; inactive = mostly below about 43%; note: 0% is about no effect
# Cycloheximide cs = Cycloheximide Counterscreen for Small Molecule Inhibitors of Shiga Toxin. max response, %. cell reporter, cycloheximide protein synthesis inhibition counterscreen. actives 12% (n = 300,000); in the data active = max response mostly above about 13%, no sharp cut-off; inactive = mostly below about 14%; note: read at 38.3 µM for the half of the compounds with a filed dose; 0% is about no effect
# LmPK inhibitor = qHTS Assay for Inhibitors of Leishmania Mexicana Pyruvate Kinase (LmPK); Potency, µM (titrated, usually from 57.5 µM), inactives show at the highest dose activity change, negative = inhibition, hits mostly inhibitors; actives 0.37% (n = 290,000); purified LmPK, Kinase-Glo ATP luminescence, 1 h; AID 1721, 2009; note: potency is the fitted concentration of half-maximal effect; % is set by controls: 0 for no effect and ±100 for the full control effect
# Target sequence (Q27686 whole entry, looked up): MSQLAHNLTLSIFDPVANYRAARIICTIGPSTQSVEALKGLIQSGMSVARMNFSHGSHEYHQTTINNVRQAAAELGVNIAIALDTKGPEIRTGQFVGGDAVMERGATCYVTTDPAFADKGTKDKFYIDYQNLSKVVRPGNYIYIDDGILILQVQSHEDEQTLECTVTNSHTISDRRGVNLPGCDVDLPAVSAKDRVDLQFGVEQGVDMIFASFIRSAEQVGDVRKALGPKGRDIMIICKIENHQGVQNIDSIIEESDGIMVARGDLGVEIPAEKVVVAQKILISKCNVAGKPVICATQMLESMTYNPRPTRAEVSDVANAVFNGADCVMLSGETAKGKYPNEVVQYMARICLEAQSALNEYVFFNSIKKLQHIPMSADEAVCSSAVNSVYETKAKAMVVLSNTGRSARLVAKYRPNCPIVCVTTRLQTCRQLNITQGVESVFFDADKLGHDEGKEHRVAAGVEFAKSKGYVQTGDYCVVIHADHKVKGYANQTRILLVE
#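 0.1 nM LmPK, 0.5 mM PEP, 0.1 mM ADP; 50 mM imidazole pH 7.2, 7 mM MgCl2, 50 mM KCl; 1 h RT. Kinase-Glo luminescence readout, normalized to no-enzyme (full inhibition) and uninhibited wells.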
# Pf growth 96h = Primary qHTS for delayed death inhibitors of the malarial parasite plastid, 96 hour incubation; Potency, µM (titrated, usually from 28.7 µM), inactives show top-dose activity change, negative = inhibition, most hits filed as inhibitors; actives 6.9% (n = 320,000); AID 504834, 2011; P. falciparum luciferase reporter growth, 96 h; note: potency is the fitted concentration of half-maximal effect; % is set by controls: 0 for no effect and ±100 for the full control effect
#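 Plates of compound plus infected erythrocytes (2% hematocrit, 0.05% parasitemia final) incubate 96 hours, 37 C, 5% CO2. Detection reagent added; reduced luminescence from the parasites' luciferase reporter flags inhibition.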
# Pf growth 48h = Primary qHTS for delayed death inhibitors of the malarial parasite plastid, 48 hour incubation; P. falciparum luciferase growth in erythrocytes, 48 h; Potency, µM (series often up to 28.7 µM), inactives show top-dose activity change, negative = inhibition, hits mostly inhibitors; actives 5.9% (n = 310,000); AID 504832, 2011; note: potency is the fitted concentration of half-maximal effect; % is set by controls: 0 for no effect and ±100 for the full control effect
#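 Compounds are pin-transferred into medium, infected erythrocytes (2% hematocrit, 0.1% parasitemia final) are added, and plates sit one parasite generation at 37 C in 5% CO2. Detection reagent is then added and luminescence measured.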
# * marks the source's active call; other numbers are inactive results; i = inactive; ? = inconclusive; . = no result shown; + = active, no number; [ ] = dose if it differs, or a comment. Unless noted, calls come from the whole dose curve; as a rule, active = well fitted inhibition curve with a large enough effect; inconclusive = small, poorly fitted or top-dose-only effect, or another doubt; inactive = no such curve, though single readings can be large or run the other way.
SMILES,Shiga inhibitor,Cycloheximide cs,LmPK inhibitor,Pf growth 96h,Pf growth 48h
CCc1ccc(NC(=O)CC2C(=O)N(c3cccc(C)c3)C(=O)N2C2CC2)cc1 (stereo not given),-6.3,-1.9,12.3%,183.5%,?
CCOC(=O)C1=C(C)Nc2nc(SCC(=O)OC)nn2C1c1cc(F)cc(F)c1 (stereo not given),-3.3,-3.0,-4.3%,?,?
CCOc1cccc(NC(=O)c2cccc(F)c2)c1,102.4*,20.2*,-8.8%,3.9%,27.3%
O=C(CCc1nc2ccccc2s1)Nc1cccnc1,13.2,17.7,12.5%,-3.6%,6.1%
O=C(N/N=C\c1c(O)ccc2ccccc12)c1ccc(S(=O)(=O)N2CCCCC2)cc1,-16.0,-2.0,2.0%,85.1%,1.47µM*
COc1ccc2c(c1)C(C)=CC(C)(C)N2S(=O)(=O)c1ccc(NC(C)=O)cc1,-7.9,-3.7,-6.3%,-3.8%,?
Cc1nc(Nc2ccccc2)c2oc3ccc(Cl)cc3c2n1,43.1*,18.3*,-0.1%,?,?
CC(Oc1cccnc1[N+](=O)[O-])C(=O)Nc1ccc(Cl)cn1 (stereo not given),.,.,.,2.3%,-6.6%
Fc1ccccc1SCc1nnc(-c2ccccc2Br)o1,141.4*,53.3*,-17.2%,i,i
c1ccc(CN2c3ccccc3-c3nc4ccccc4n3C2c2ccccn2)cc1 (stereo not given),14.9,-2.9,-0.9%,4.15µM*,7.38µM*
COc1cccc(C(=O)Nc2ccc(C(=O)c3ccccc3)cc2)c1,.,35.7*,-6.7%,?,2.8%
COc1ccc(Br)cc1S(=O)(=O)N(CC(=O)N1CCN(C)CC1)c1ccccc1,15.1,-2.9,-1.2%,?,-12.7%
CCOc1ccccc1NC(=S)/C(=C(\[O-])c1ccc2c(c1)OCCO2)[n+]1ccc(CC)cc1,-13.7,7.2,-4.9%,2.33µM*,.
NNC(=O)c1ccc(COCC(F)(F)F)cc1,-3.4,8.0,-0.8%,-19.8%,-8.8%
Cc1ccc(/C=N/NC(=O)c2cccc(S(=O)(=O)N3CCOCC3)c2)o1,2.9,-1.5,5.0%,-21.9%[5.75 µM],-15.3%
COc1ccc(-c2noc(-c3ccccc3-c3ccccc3)n2)cc1OC,5.6,3.5,3.0%,27.0%,?
Cc1ccc(S(=O)(=O)N2CCC(C(=O)OCCOc3cccc(C)c3)CC2)cc1,.,.,.,21.7%,-7.7%
CCCCc1ccc(/C=C2/C(=O)ON=C2c2ccccc2)s1,-9.3,-0.7,-0.6%,10.4µM*,-1.7%
Fc1ccccc1C(c1nnnn1C1CCCC1)N1CCN(Cc2ccccc2)CC1 (stereo not given),4.0,-3.5,6.9%,43.3%,?
COC(=O)C(Cc1ccc(O)cc1)N1Cc2ccccc2C1=O (stereo not given),42.1*,40.7*,-8.0%,127.4%,80.5%
Cc1ccc(-c2cnc(NCc3cc4c(cc3[N+](=O)[O-])OCO4)n2C)cc1C,12.3,-0.4,9.4%,?,0.0%
COc1ccc(CC(=O)NC(C)C2COc3ccccc3O2)cc1OC (stereo not given),-21.7,1.4,-0.6%,32.4%,14.6%
O=C(C1=C[C@@H](c2ccc(Br)cc2)C[C@@H](OCCCCO)O1)N1CCN(Cc2ccccc2)CC1,-15.2,-1.4,-0.1%,11.7µM*,8.28µM*
CC(=O)NC(C)C(=O)OCC(=O)c1ccc(-c2ccccc2)cc1 (stereo not given),49.1*,16.1*,2.2%,35.1%,23.6%
Cc1cccc2nc(=S)n(C(=O)c3ccco3)n12,197.5*,61.7*,12.6µM*,6.1%,108.1%
SMILES,Shiga inhibitor,Cycloheximide cs,LmPK inhibitor,Pf growth 96h,Pf growth 48h
Cc1ccc(OCC(=O)Oc2c(C)cccc2C)cc1,0.8,1.1,2.5%,0.329µM*,7.4%
CC1=N/C(=C\c2ccc([N+](=O)[O-])cc2)C(=O)N1c1ccc(F)cc1F,-4.9,9.1,1.6%,35.0%,?
O=C(NC1CCCCC1)c1cccs1,32.6,24.3*,5.0%,7.5%,.
CS(=O)(=O)Nc1cccc(C2=NN(C(=O)c3ccc(F)cc3)C(c3cccs3)C2)c1 (stereo not given),-4.9,-3.1,-4.5%,-9.3%,0.1%[0.00184 µM]
Cc1ccc(-n2nc3c(=O)n(C(C)C(=O)NCCC4=CCCCC4)nc(C)c3c2C)cc1 (stereo not given),1.2,8.9,11.5%,9.28µM*,?
O=C(c1ccccc1Cc1ccccc1)N1CCN(S(=O)(=O)c2ccccc2Br)CC1,.,.,.,7.38µM*,11.7µM*
CCOC(=O)c1csc(NC(=O)c2ccccc2)n1,129.2*,49.1*,-0.6%,166.6%,.
COc1cc(-c2nnc(CSc3nnc(N)s3)o2)cc(OC)c1OC,-7.5,-4.3,4.4%,-15.2%,9.8%
Cc1cc(C)n2c(SCc3cccs3)nnc2n1,+,15.4*,2.1%,.,19.3%
S=C1NNC2(CC3CC2C2CCCC32)NN1 (stereo not given),21.8,15.6*,2.2%,0.7%,4.8%
CC(C)OCCCNC(=O)c1ccc2c(c1)NC(=O)c1ccccc1S2,-1.4,-2.9,4.7%,1.7%,3.7µM*
CCOc1ccc(CCNC(=O)Cn2nc(C)c3c(C)n(-c4ccccc4)nc3c2=O)cc1OCC,-14.1,1.1,0.9%,?,-0.1%
O=C(O)c1ccc(COc2ccc([N+](=O)[O-])cc2)o1,26.1,10.8,1.5%,235.0%,35.5%
CCCOC(=O)c1ccc2c(c1)C(=O)N(c1ccccc1)C2=O,-12.7,-2.0,6.3%,11.7µM*,.
O=C(CN1CCN(C(=O)CN2C(=O)NC3(CCCC3)C2=O)CC1)Nc1cccc(F)c1,.,.,.,17.5%,-7.2%
COc1cccc(C(=O)N/N=c2/oc3ccccc3cc2C(N)=O)c1,-5.3,-0.9,10.9%,27.6%,-5.8%
CS(=O)(=O)N(Cc1ccccc1Cl)c1ccc(C(=O)NCc2ccccn2)cc1,1.1,-6.9,2.1%,10.4µM*,?
Cc1ccc(S(=O)(=O)N(c2cccc(C(F)(F)F)c2)C2C=CS(=O)(=O)C2)cc1 (stereo not given),-11.0,-4.5,8.1%,16.5µM*,.
CC(NC(=O)Nc1ccc2c(c1)OCO2)C1CCCO1 (stereo not given),72.2*,44.0*,-3.2%,14.8%[5.75 µM],90.9%
COc1cccc(C(=O)/C=C/Nc2ccc(NC(C)=O)cc2)c1,60.1,42.4*,?,11.7%,95.3%
COc1ccc(Cl)cc1NC(=S)Nc1cccnc1,-8.4,-2.1,0.8%,-21.3%,-11.3%
c1ccc(N/N=C2\CCCc3ccccc32)nc1,7.0,18.2,-7.7%,?,?
O=S(=O)(CCc1nc2ccccc2s1)c1ccc2ccccc2c1,118.0*,32.2*,3.7%,-5.3%,.
NCCCC[C@H]1CNC(=S)N1CCc1cccc(F)c1,-1.8,-0.7,-3.4%,73.0%,69.3%
Cc1ccc(S(=O)(=O)NCc2ccccc2)cc1C(=O)N(C)Cc1ccccc1F,9.9,0.4,-5.6%,15.9%,7.6%
CN(C)c1nc(SCc2ccc(Cl)cc2)nc2c1CCCC2,2.9,10.2,2.7%,?,?
CCC[C@@H]1CC(C(=O)NC(C2O[C@H](SC)C(OP(=O)(O)O)[C@H](O)[C@H]2O)[C@H](C)Cl)N(C)C1 (stereo not given in full),-9.4,-2.9,.,.,.
Cc1ccc(CSc2ncnc3c2cnn3-c2ccc(C)cc2)cc1,7.8,15.3*,-0.6%,158.4%,154.8%
COc1cccc(CN(C(=O)Cc2c[nH]c3ccccc23)C(C(=O)NC2CCCCC2)c2ccc(C)o2)c1 (stereo not given),8.9,8.2,0.8%,?,13.1µM*
